The full ranking holds about 140,000 sequences; the median of “enrichment ratio after two sorts for PhoP signalling” is about 0, and the highest 2% start at about 11. The sample holds the highest values, similar sequences and a random draw of the others, so the mix is not that of the screen.

B1: PhoQ; a variant is named by its letters at X, in order, P23837 (parent)
chain: MKKLLRLFFPLSLRVRFLLATAAVVLVLSLAYGMVALIGYSVSFDKTTFRLLRGESNLFYTLAKWENNKLHVELPENIDKQSPTMTLIYDENGQLLWAQRDVPWLMKMIQPDWLKSNGFHEIEADVNDTSLLLSGDHSIQQQLQEVREDDDDAEMTHSVAVNVYPATSRMPKLTIVVVDTIPVELKSSYMVWSWFIYVLSANLLLVIPLLWVAAWWSLRPIEALAKEVRELEEHNRELLNPATTRELTSLVRNLNRLLKSERERYDKYRTTLTDLTHSLKTPLXXLQXXLRSLRSEKMSVSDAEPVMLEQISRISQQIGYYLHRASMRGGTLLSRELHPVAPLLDNLTSALNKVYQRKGVNISLDISPEISFVGEQNDFVEVMGNVLDNACKYCLEFVEISARQTDEHLYIVVEDDGPGIPLSKREVIFDRGQRVDTLRPGQGVGLAVAREITEQYEGKIVAGESMLGGARMEVIFGRQHSAPKDE

In the assay the parent is B1. The assay is described as follows: enrichment ratio after two sorts for PhoP signalling (ratio (wild type AVST 3.29)); higher = more functional. The conditions noted are these: with PhoP (E. coli).
With HTVK, the enrichment ratio is not above 0.25.
The same measure for KMRS: not above 0.25; for IPKF: not above 0.25.
In the case of AQWL it was not above 0.25; in that of PAAR, not above 0.25; in that of LETM, not above 0.25.
The same measure for RMVY: not above 0.25; for NVCS: not above 0.25.
As to TVCS, the enrichment ratio was determined as 11.4.
In the case of PVCS it was not above 0.25; in that of SPCA, not above 0.25; in that of TVCA, 14.5.
On to PVCA, for which the enrichment ratio was not above 0.25.
The same measure for PKSQ: not above 0.25.
The same measure for RQKT: not above 0.25; for IWNV: not above 0.25; for LQKK: not above 0.25.
In the case of LFFM, the enrichment ratio is not above 0.25.
In the case of ITFY it was not above 0.25.
As to WWLL, the enrichment ratio is not above 0.25.
On to SFAI, for which the enrichment ratio is not above 0.25.
The same measure for SQCS: 14.7; for SNAI: 22; for IQCS: not above 0.25.
The same measure for SNCS: 19.6; for LNAI: not above 0.25; for SNIF: not above 0.25.
In the case of WQCS it was not above 0.25; in that of SNNW, 1.31.
Turning to GFWW, the enrichment ratio is 1.03.
LGGY: the enrichment ratio was not above 0.25.
The same measure for ESVH: not above 0.25; for PMVM: not above 0.25; for GMTV: 0.937.
For KCTV, the enrichment ratio is not above 0.25.
In the case of LSTF it was not above 0.25; in that of KCTF, not above 0.25.
The same measure for TCTV: 12.6; for TCTF: 12.4; for LQSN: not above 0.25.
In the case of PMKC it was not above 0.25.
Take AKDL: the enrichment ratio was not above 0.25.
In the case of NKTC, the enrichment ratio was not above 0.25.
MKFC: the enrichment ratio was not above 0.25.
In the case of METC it was 45.8; in that of MEFC, 12.8; in that of MEFA, not above 0.25.
In the case of MESC it was 10.2; in that of MFTC, not above 0.25.
On to LQYS, for which the enrichment ratio is not above 0.25.
With KENY, the enrichment ratio is not above 0.25.
As to IMSK, the enrichment ratio was not above 0.25.
The same measure for EIPN: not above 0.25; for MRSG: not above 0.25.
The same measure for NESG: not above 0.25; for MESN: 7.39; for TESN: 20.2.
The same measure for QESG: 6.03.
For PESG, the enrichment ratio is not above 0.25.
The same measure for SLSG: 11.8; for PLSG: not above 0.25; for MESG: 15.7.
The same measure for SRSG: not above 0.25; for QESN: 5.1; for TESG: 24.9.
Consider GKLS, for which the enrichment ratio was not above 0.25.
In the case of SVRW it was not above 0.25.
The same measure for RDAA: not above 0.25.
Turning to KNCK, the enrichment ratio was not above 0.25.
Take VGMN: the enrichment ratio was not above 0.25.
The same measure for HWYH: not above 0.25; for IYMC: not above 0.25.
With EKVI, the enrichment ratio was not above 0.25.
With HFDW, the enrichment ratio is not above 0.25.
With HAFN, the enrichment ratio was not above 0.25.
The same measure for EAES: not above 0.25; for SESG: 28.9.
The same measure for SQSG: 6.12; for STSG: 8.56; for FCSG: not above 0.25.
In the case of AESN it was 11; in that of KYSG, not above 0.25; in that of AKSG, 5.13.
Regarding AESG, the enrichment ratio worked out at 25.4.
Regarding SCSG, the enrichment ratio was 20.2.

The values are drawn from a collection of fitness landscapes (doi:10.1126/science.1257360).
